Screening data: PubChem BioAssay, several laboratories
A selection: hits, their analogues and other compounds. The true share with any hit is near 3.8%.
697 NFkB inh = inhibitors of PMA/ionomycin-induced NF-kB reporter, 697 cells, primary screen, B-cell NF-kB inhibitor project, cell-based, luminescence, uHTS; 697 B-cell NF-kB luciferase reporter, 16 h; inhibition, % at 4 µM; 330,000 tested, 0.33% active; in the data active = inhibition above about 35%
Gli-Sufu antag = Gli-Sufu pathway antagonists, primary screen, luciferase luminescence, Sufu-KO-LIGHT cells, uHTS. Sufu-KO-LIGHT fibroblasts, Gli luciferase reporter luminescence. inhibition, % at 5 µM. 340,000 tested, 0.74% active. AID 588413, 2011;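 active = inhibition above about 55%, limit read from the data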;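 also: 0% = DMSO-treated cells and 100% = wells with medium but no cells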
Jurkat NFkB inh = inhibitors of induced NF-kB luciferase reporter, primary screen, TCR NF-kB activation inhibitor project, cell-based, luminescence, uHTS | Jurkat, PMA/ionomycin-induced NF-kB luciferase reporter | AID 435003, 2010 | 330,000 tested, 0.53% active | inhibition, % at 4 µM; in the data active = inhibition above about 50%
Shn3 3UTR inh = reduction of Shn3 3'UTR firefly luciferase signal, primary screen, Schnurri-3 inhibitor project, cell-based, Clone20 osteoblasts, set 2 | Clone20 osteoblast Shn3 3'UTR firefly luciferase, 24 h | inhibition, % at 12.5 µM | 360,000 tested, 0.52% active | AID 588674, 2011;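 active = mean inhibition of at least 75% with every replicate also reaching 75%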;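 also: 0% = median of neutral control wells and 100% = pilot-screen positive control compound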
Mdm2 MdmX PPI = inhibitors of human Mdm2-MdmX association, primary screen, cell-based, luminescence, split luciferase, SaOS-2, uHTS | inhibition, % at 8 µM | SaOS-2 split-luciferase Mdm2/MdmX complementation | AID 485346, 2010 | 330,000 tested, 3% active;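 active = inhibition of at least 50% at 8 µM in the primary screen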
Jurkat NFkB conf = PMA/ionomycin-induced NF-kB reporter inhibitors, Jurkat retest, confirmation, T-cell NF-kB inhibitor project, cell-based, luminescence, single concentration. shares compounds with Jurkat NFkB inh. Jurkat NF-kB luciferase, 16 h. inhibition, % at 4 µM. 2,700 tested, 27% active;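 active = inhibition reaching about 45% at 4 µM in either replicate, limit read from the data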;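 also: plate controls were PMA/ionomycin stimulated DMSO wells for no effect and unstimulated DMSO wells for full effect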
Starred values were filed as active, the others as inactive.

`O=C1c2ccccc2N[C@@H]2C=CC[C@@H]2N1O` gave 697 NFkB inh 5, Gli-Sufu antag -6, Shn3 3UTR inh 2 and Mdm2 MdmX PPI 32.
C/C(=N\NC(=O)c1ccccc1Cl)c1ccccn1 was read as 697 NFkB inh -146, Gli-Sufu antag 64*, Jurkat NFkB inh 89*, Shn3 3UTR inh 92*, Mdm2 MdmX PPI 48 and Jurkat NFkB conf -17.
For c1ccc(-c2nc3ccccn3c2NCc2ccc3c(c2)OCO3)cc1 the results were 697 NFkB inh -22, Gli-Sufu antag -4, Jurkat NFkB inh -11, Shn3 3UTR inh -11 and Mdm2 MdmX PPI 6.
Screening COc1ccc(C(=O)Nc2cc(C)nn2-c2ccc(C)cc2)cc1 returned 697 NFkB inh 7, Gli-Sufu antag 1, Jurkat NFkB inh -3, Shn3 3UTR inh 7 and Mdm2 MdmX PPI -12.
Screening COc1ccccc1[C@H]1C(c2ccccc2)=NN(c2ccccc2)[C@@H]1CO returned 697 NFkB inh 1, Gli-Sufu antag 7, Shn3 3UTR inh -6 and Mdm2 MdmX PPI 38.
For CCC1C(=O)C(C)(C)C(=O)OC1c1ccc([N+](=O)[O-])cc1 (centres undefined) the results were Gli-Sufu antag 22 and Shn3 3UTR inh 1.
For COc1ccc(N2C(=O)CC(Sc3nc4c(cc3C#N)CCC4)C2=O)cc1 (centres undefined) the results were 697 NFkB inh 9, Gli-Sufu antag 15, Jurkat NFkB inh -13, Shn3 3UTR inh 0 and Mdm2 MdmX PPI 18.
Screening COc1cc(NCc2ccccc2O)c2ncccc2c1 returned 697 NFkB inh -5, Gli-Sufu antag 1, Jurkat NFkB inh 10, Shn3 3UTR inh 1 and Mdm2 MdmX PPI 32.
For NC(N)=NN=C1c2ccccc2-c2ccccc21 the results were 697 NFkB inh 1, Gli-Sufu antag 17, Jurkat NFkB inh -13, Shn3 3UTR inh -24 and Mdm2 MdmX PPI -8.
Screening Oc1[nH]c2ccccc2c1N=Nc1nc2ccccc2s1 returned 697 NFkB inh -227, Gli-Sufu antag -78, Jurkat NFkB inh -174, Shn3 3UTR inh -30, Mdm2 MdmX PPI -4 and Jurkat NFkB conf -92.
`COC(=O)C1Cc2c([nH]c3ccccc23)CN1` (centres undefined) gave 697 NFkB inh -8, Gli-Sufu antag -3, Jurkat NFkB inh 53*, Shn3 3UTR inh 7, Mdm2 MdmX PPI -15 and Jurkat NFkB conf 8.
Cc1cc(C(=O)Nc2sc3c(c2C#N)CCC(C)C3)cs1 (centres undefined) was read as 697 NFkB inh -114, Gli-Sufu antag -29, Jurkat NFkB inh -165, Shn3 3UTR inh -63, Mdm2 MdmX PPI -94 and Jurkat NFkB conf -108.
For COc1ccc(NC(=O)COc2ccc(/C=N/NC(=O)c3cccnc3)cc2OC)cc1 the results were 697 NFkB inh 13, Gli-Sufu antag -1, Jurkat NFkB inh -14, Shn3 3UTR inh -19 and Mdm2 MdmX PPI 10.
For CCc1ccccc1NC(=O)CN1CCN(C(=O)CNC(=O)c2ccc(N3CCCC3=O)cc2)CC1 the results were 697 NFkB inh 17, Gli-Sufu antag 0, Jurkat NFkB inh 5, Shn3 3UTR inh -10 and Mdm2 MdmX PPI 8.
`Cc1nc(-c2ccc(NC(=O)c3ccco3)cc2)cs1` gave 697 NFkB inh -162, Gli-Sufu antag 2, Jurkat NFkB inh 52*, Shn3 3UTR inh 67, Mdm2 MdmX PPI 31 and Jurkat NFkB conf 37.
S=C(NCc1cccnc1)Nc1cccc2ccccc12 was read as 697 NFkB inh 1, Gli-Sufu antag -1, Jurkat NFkB inh 6, Shn3 3UTR inh 2 and Mdm2 MdmX PPI 27.
Screening CCOc1ccc(C(=O)N2CCc3ccccc32)cc1OCC returned 697 NFkB inh -18, Gli-Sufu antag -3, Jurkat NFkB inh -14, Shn3 3UTR inh -16 and Mdm2 MdmX PPI 20.
Screening COC(=O)/C=C/c1ccccc1S(=O)(=O)N(Cc1ccccc1)Cc1ccco1 returned 697 NFkB inh -90, Gli-Sufu antag 9, Jurkat NFkB inh 56*, Shn3 3UTR inh 6, Mdm2 MdmX PPI 37 and Jurkat NFkB conf 7.
`COc1cc(NCCCCCCCN)c2ncccc2c1` gave 697 NFkB inh -44, Gli-Sufu antag -15, Jurkat NFkB inh 93*, Shn3 3UTR inh 3, Mdm2 MdmX PPI 34 and Jurkat NFkB conf 60*.
